Reference: the supplement of paper PMC11624193, “Coupling cellular drug-target engagement to downstream pharmacology with CeTEAM” (Nature Communications, 2024)
Counter-ions that a name gives are not always drawn.

The compounds below were run against PARP1 L713F-nLuc biosensor (HCT116) (UniProt P09874) (assay: PARP1 L713F-nLuc/akaLuc ratio relative to DMSO control (biosensor stabilization) (fold change); higher = more PARP1 biosensor stabilization (target engagement / stabilizer), active = hit call of the paper). Details: stock concentration (mM; final µM = stock mM x 1): 10; 24 h;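 active = log2 fold change beyond 2 SD from the library mean after excluding viability outliers; inactive = within 2 SD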.
PARP1 L713F-nLuc biosensor (HCT116), sequence (P09874 whole entry L713F, looked up): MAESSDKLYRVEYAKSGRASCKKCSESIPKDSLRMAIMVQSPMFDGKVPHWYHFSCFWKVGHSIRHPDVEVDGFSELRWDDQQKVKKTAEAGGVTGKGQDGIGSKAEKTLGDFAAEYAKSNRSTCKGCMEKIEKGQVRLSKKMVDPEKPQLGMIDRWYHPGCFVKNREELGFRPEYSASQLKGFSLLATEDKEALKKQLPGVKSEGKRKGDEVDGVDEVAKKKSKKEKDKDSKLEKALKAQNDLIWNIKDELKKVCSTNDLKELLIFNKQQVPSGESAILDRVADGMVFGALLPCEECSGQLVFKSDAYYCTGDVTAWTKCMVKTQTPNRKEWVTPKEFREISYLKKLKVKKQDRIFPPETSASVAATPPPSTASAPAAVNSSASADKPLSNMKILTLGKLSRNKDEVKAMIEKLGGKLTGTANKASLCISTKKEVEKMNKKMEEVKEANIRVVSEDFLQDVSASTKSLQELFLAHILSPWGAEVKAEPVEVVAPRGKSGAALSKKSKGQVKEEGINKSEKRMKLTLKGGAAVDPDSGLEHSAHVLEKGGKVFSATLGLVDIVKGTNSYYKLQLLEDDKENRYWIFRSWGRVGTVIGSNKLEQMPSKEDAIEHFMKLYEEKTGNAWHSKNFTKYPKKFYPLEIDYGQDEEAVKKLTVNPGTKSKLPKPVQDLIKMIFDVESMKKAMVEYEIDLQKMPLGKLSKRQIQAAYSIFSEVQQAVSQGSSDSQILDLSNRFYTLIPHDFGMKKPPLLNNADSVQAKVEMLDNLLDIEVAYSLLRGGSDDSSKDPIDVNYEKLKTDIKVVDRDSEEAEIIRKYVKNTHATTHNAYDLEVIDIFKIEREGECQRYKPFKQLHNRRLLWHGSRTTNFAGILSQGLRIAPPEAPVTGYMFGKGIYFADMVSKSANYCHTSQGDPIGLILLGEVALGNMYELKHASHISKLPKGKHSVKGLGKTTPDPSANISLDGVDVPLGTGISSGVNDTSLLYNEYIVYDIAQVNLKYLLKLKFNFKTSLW

| SMILES | PARP1 L713F-nLuc/akaLuc ratio |
| --- | --- |
| COc1cc(/C=C/C(=O)O[C@H]2CC[C@]34C[C@]35CC[C@]3(C)[C@@H]([C@H](C)CCC=C(C)C)CC[C@@]3(C)[C@@H]5CC[C@H]4C2(C)C)ccc1O [γ-Oryzanol] | 1.11 (inactive) |
| Cc1cnc(Nc2ccc(OCCN3CCCC3)cc2)nc1Nc1cccc(S(=O)(=O)NC(C)(C)C)c1 [Fedratinib] | 0.694 (inactive) |
| Oc1cc(O)c2cc(O)c(-c3cc(O)c(O)c(O)c3)[o+]c2c1 [Delphinidin (chloride)] | 1.09 (inactive) |
| O=C(/C=C/c1ccc(O)c(O)c1)O[C@@H]1C[C@](O)(C(=O)O)C[C@@H](O)[C@H]1O [Chlorogenic acid] | 1.16 (inactive) |
| O=c1ncccn1[C@@H]1O[C@H](CO)[C@@H](O)[C@H]1O [Zebularine] | 0.711 (inactive) |
| OC(COc1ccc(C(F)(F)F)cc1)CN(Cc1ccccc1)Cc1ccccc1 (stereo not drawn) | 1.03 (inactive) |
| Cc1ccc(NC(=O)c2ccc(CN3CCN(C)CC3)cc2)cc1Nc1nc(-c2cccnc2)cs1 [Masitinib (AB1010)] | 0.851 (inactive) |
| CCN(c1cc(-c2ccc(CN3CCOCC3)cc2)cc(C(=O)NCc2c(C)cc(C)[nH]c2=O)c1C)C1CCOCC1 [Tazemetostat (hydrobromide)] | 0.726 (inactive) |
